Bioassay records: PubChem BioAssay, National Center for Advancing Translational Sciences (NCATS)
The list is not random: actives were taken first. Their share in the collection is about 5.7%.
IL-1B inflam inh = qHTS for Inhibitors of Inflammasome Signaling: IL-1-beta AlphaLISA Primary Screen. AID 743279, 2014. hit rate 4.7% among 360,000. activity change, % at 57.5 µM. THP-1 LPS/ATP IL-1B secretion, AlphaLISA, 16 h; active compounds read low; in the data active = activity change below about -50%; inconclusive = mostly about -30% to -49%
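Secreted IL-1B measured by AlphaLISA bead assay after 16 h compound exposure of THP-1 cells; compounds (final up to 57.5 uM) added 1 h before LPS (250 ng/mL) and ATP (1.25 mM) stimulation; lower signal means less secretion.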
TGFb SMAD3 inh = qHTS for Inhibitors of TGF-b. HepG2 CAGA-GFP TGF-b/SMAD3 reporter, GFP fluorescence, 18 h; TGF-beta stimulated, 500 pg/mL final. hit rate 1.2% among 410,000. Potency, µM (doses to about 46.1 µM), most hits filed as inhibitors; note: nearly all actives have a fitted effect of over 65% in size
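Using HEPG2 CAGA-GFP reporter cells at 1000 cells/well, we pinned test compounds, stimulated with recombinant TGF-beta (500 pg/mL final) and measured total well GFP after 18 h.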
ATXN viability = Viability Counterscreen for Primary qHTS for Inhibitors of ATXN expression | S2 cells (HEK-293 line with an ATXN2-luciferase reporter) viability, CellTiter-Fluor protease fluorescence, 24 h | Potency, µM (top dose mostly 56.7 µM), most hits filed as cytotoxic | hit rate 0.49% among 400,000; note: nearly all actives have a fitted effect of over 40% in size
ATXN2 expr inh = Primary qHTS for Inhibitors of ATXN expression; HEK-293 ATXN2-luciferase reporter, luminescence, 24 h; Potency, µM (doses to about 57 µM), hits mostly inhibitors; hit rate 0.72% among 360,000; note: nearly all actives have a fitted effect of over 55% in size
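qHTS (up to 57 uM final) was run with 24 h compound exposure of reporter cells at 37 °C. Each well was multiplexed: SteadyGlo luminescence measured ATXN2-luciferase expression after a fluorogenic Gly-Phe-AFC viability readout (25 uM final).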
HepG2 tox = qHTS for Inhibitors of TGF-b: Cytotox Counterscreen | HepG2 CAGA-GFP viability, ATP luminescence, 18 h | Potency, µM (top dose mostly 46.1 µM), most hits filed as cytotoxic | hit rate 0.76% among 410,000 | AID 588856, 2011
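CellTiter-Glo luminescence gave cytotoxicity after 18 hours at 37 degrees C. The cells were HepG2 CAGA-GFP in 1% FBS DMEM, stimulated with 500 pg/mL TGF-beta after compound addition. %Activity was normalised to no-cell wells (complete cell-killing) and DMSO (no toxicity), and curves were fitted and classified.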
Numbers stand for hits; n = inactive; u = inconclusive; x = no result shown; ! = not confirmed by another sample; [ ] = remark or other dose. Unless noted, calls come from the whole dose curve; as a rule, active = well fitted curve in the direction sought with a large enough effect; inconclusive = small, poorly fitted or top-dose-only effect, or another doubt; inactive = no such curve, though single readings can be large; an effect the other way counts as inactive or inconclusive.

SMILES	IL-1B inflam inh	TGFb SMAD3 inh	ATXN viability	ATXN2 expr inh	HepG2 tox
CC(C)(C)c1csc(NC(=O)Nc2ccccc2)n1	-94.3	u	n	n[11.3 µM]	n
C[C@]12CC[C@H]3[C@@H](CCC4=CC(=O)CC[C@@H]43)[C@@H]1CC[C@@H]2OC(=O)CCc1ccco1	x	x	n	n	x
COc1ccc(NC(=O)Cn2c(=O)oc3cc(S(=O)(=O)N4CCC(C)CC4)ccc32)c(OC)c1	x	12.6µM	x	x	n
CCOC(=O)Cn1cc([N+](=O)[O-])nc1[N+](=O)[O-]	n	u	n	n	11.2µM
CCC(=O)c1cn(Cc2ccc(C#N)cc2)c2ccccc12	n	n	n	n	n
O=Cc1cn(Cc2cccc([N+](=O)[O-])c2)c2ccccc12	n	0.708µM	u	0.447µM	n
Brc1ccc2[nH]cc(/C=N/N3CCCCC3)c2c1	-65	u	n	n	n
CC(C)=CCN1CC[C@]2(C)c3cc(O)ccc3C[C@H]1[C@H]2C	x	x	n	x	x
NC(N)=N/N=C/c1cn(-c2ccccc2)nc1-c1cccs1	-98	u	x	x	11µM
Cc1ccc(/C=C2\C(=O)NC(=S)N(c3ccc(F)cc3)C2=O)s1	-108	n	u	u	n
COc1ccc(S(=O)(=O)N(C)C[C@H]2OCCCC[C@@H](C)Oc3ccc(N(C)C)cc3C(=O)N([C@H](C)CO)C[C@@H]2C)cc1	n	n	u	n	n
COC1=C(C)C(=O)C2=C(C1=O)C(CO)N1C(C#N)C3CC4C(C1C2N1CCOC41)N3C (configuration not stated)	-102.5	7.08µM	u	u	n
COc1ccccc1/C=C1\C(=O)NC(=S)N(c2ccccc2)C1=O	n	n	n	n	n
Cc1cc(NC(=O)CCl)nn1C	-101	n	n	n	n
CCOc1ccc(-c2cc(C)[n+](CCc3ccc(OC)c(OC)c3)c(-c3ccc(OCC)cc3)c2)cc1	-109	u	u	u	n
COCCNCCOc1ccc(C(C)(C)c2ccccc2)cc1	-67.9	n	n	n	n
NC(N)=Nc1ccc2[nH]c3c(c2c1)C[C@@]1(O)[C@H]2Cc4ccc(O)c5c4[C@@]1(CCN2CC1CC1)[C@H]3O5	u	14.1µM!	u	n	n
O=[N+]([O-])c1ccc(N2CCNCC2)cc1N1CCCCCC1	-59	n	u	n	n
CCN(CC)c1ccc(/C=C2/C(=O)NC(=O)N(Cc3ccco3)C2=O)cc1	-64.3	n	n	n	n
O=C1N[C@@H](Cc2ccccc2)C(=O)N2[C@H]3Nc4ccccc4[C@@]3([C@]34C[C@H]5C(=O)N[C@@H](Cc6ccccc6)C(=O)N5[C@H]3Nc3ccccc34)C[C@@H]12	n	u	12.6µM	u	n
COc1ccc2c(c1)[nH]c1c(C)nccc12	-72	u	n	n	n
O=C(C[N+]12CCC(CC1)C(C(O)(c1ccccc1)c1ccccc1)C2)c1ccc(Br)cc1 (configuration not stated)	-59.2	n	n	x	n
Cc1ccc2c(c1)C1CN(C)CCC1N2 (configuration not stated)	x	x	n	n	x
COC12C(COC(N)=O)C3=C(C(=O)C(C)=C(N)C3=O)N1CC1C2N1C (configuration not stated)	n	n	u	6.31µM	n
CC12CC[C@H]3[C@@H](CCC4(O)C[C@H](O)CCC34/C=N/NC(=O)c3ccc(O)cc3)C1(O)CCC2C1=CC(=O)OC1 (some centres not stated)	n	n	n	n	n
SMILES	IL-1B inflam inh	TGFb SMAD3 inh	ATXN viability	ATXN2 expr inh	HepG2 tox
O=C(N/N=C/c1c(O)n(CCc2ccccc2)c(=O)[nH]c1=O)c1ccccc1O	n	n	n	x	n
CC[C@H]1C(=O)OC[C@H]1Cc1cncn1C	x	x	n	x	x
CC(C)n1c(O)c(C2c3cc(Cl)ccc3Oc3[nH]c(=O)n(C(C)C)c(=O)c32)c(=O)[nH]c1=O (configuration not stated)	-99.2	6.31µM	11.2µM	3.98µM	14.1µM
Cc1ccc(N2CCN(C(=O)c3cn(CC4CCCCC4)nn3)C(C)C2)cc1 (configuration not stated)	n	u	n	n	n
COc1ccc(CN2CCN(C(=O)Cn3c(=O)oc4cc(Cl)ccc43)CC2)c(OC)c1OC	n	u	u	x	n
O=S(=O)(CC1CS1)c1ccc(Oc2ccccc2)cc1 (configuration not stated)	x	x	x	n	x
Cc1cnc(SCc2ccccn2)nc1C1CCCN(C(=O)c2ccc(-c3ccccc3F)cc2)C1 (configuration not stated)	x	x	n	x	x
CC1CCN(C(=O)Cn2c3ccccc3c3nc4n(c(=O)c32)CCCS4)CC1	n	n	u	n	n
Cc1ccc2c(c1)[C@]13CCCC[C@@H]1[C@H](C2)N(C)CC3	x	x	n	x	x
COc1cccc(-n2c(/C=C/c3ccccn3)nc3ccccc3c2=O)c1	-84.0	n	u	n	n
COc1ccc(NC(=O)c2c(C)nn(Cc3ccccc3Cl)c2Cl)cc1Cl	n	n	u	n	n
C[C@H](CO)N1C[C@H](C)[C@H](CN(C)C(=O)N[C@H](C)c2ccccc2)OCc2ccccc2-c2c(n(C)c3ccccc23)C1=O	n	n	u	n	n
C(=NN1CCCCCC1)c1c[nH]c2ccccc12	n	n	n	n	n
OCC[N+]12CCC(CC1)C(C(O)(c1ccccc1)c1ccccc1)C2 (configuration not stated)	n	n	n	n	n
COc1ccccc1CNC(=O)CCS(=O)(=O)c1ccc2c(c1)oc(=O)n2C	x	n	n	n	n
O=C(CNC(=O)c1ccccc1)Nc1ccc(Br)cc1C(=O)c1ccccc1	-52.2	n	n	n	n
O=C(CN1C(=O)CN=C(c2ccccc2)c2ccccc21)Nc1cccc(C(F)(F)F)c1	x	u	x	u	n
CCCCC[C@@H]1CCCCC[C@@H](O)C[C@@H](O)[C@H](O)/C=C/C(=O)O1	-66	x	n	n	x
Cc1cccc(-n2c(/C=C/c3ccccn3)nc3ccccc3c2=O)c1	-52.1	n	u	n	n
Cn1ccc(NC(=O)CCl)n1	-102	n	u	n	n
COC(=O)c1c(C)n(Cc2ccccc2)c2ccc(O)cc12	n	n	n	n	n
Cc1cc(-c2ccccc2)cc(-c2ccccc2)[n+]1CCc1ccccc1	u	u	u	u	n
COc1ccccc1N1C(=O)NC(=O)/C(=C\c2cnn(-c3ccccc3)c2)C1=O	-90	u	n	n	n
CCCCCCCSc1cc(OC)c(CCNC)cc1OC	-78.8	u	u	u	n
O=C(Nc1ccccc1)c1cc([N+](=O)[O-])ccc1N1CCNCC1	n	n	u	n	n
Cc1cc(C(=O)Nc2ccccc2)nn1C(C)(C)C	n	n	n	n	n
